Assay outcomes as filed in PubChem BioAssay.
Only a selection was taken, and hits are over-represented in it overall.
NOMO-1 viab = STK33 inhibitor candidate reducing NOMO-1 cell viability | inhibition, % (test concentration not listed) | actives 7.5% (n = 37,000) | AID 2330 | NOMO-1 AML viability, CellTiter-Glo luminescence, 72 h; in the data active = inhibition above about 80%; inconclusive = no clear call, values can overlap the other calls
U2OS ROS induce = inducers of reactive oxygen species in cancer cells; actives 2% (n = 46,000); ROS induction (% of piperlongumine), % at 10 µM; U2OS ROS induction, H2DCF-DA fluorescence; in the data active = ROS induction above about 79%, passing the limit was not always enough; inconclusive = no clear call, values can overlap the other calls;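 note: 0% = DMSO vehicle median and 100% = reference compound median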
YB-1 expr inh = YB-1 expression inhibition; actives 0.37% (n = 30,000); U2OS, qRT-PCR YB-1 vs CDIP delta delta Cp, 16 h; hits give high values; zero = DMSO, each unit about twofold; delta delta Cp (YB-1 minus CDIP) (test concentration not listed);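 active = delta delta Cp rounded down to an integer at or above 3, about 3 SD of DMSO wells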;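 note: higher means less YB-1 transcript or more CDIP transcript relative to DMSO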
PD-1 reverse act = activators reversing PD-1 mediated T-cell inhibition; primary human CD4 T cells, PD-L1 beads, CellTiter-Glo 96 h; activation, % (test concentration not listed); 29,000 tested, under 10 active; AID 2316; call rule not given here;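 note: 0% = median vehicle wells and 100% = positive control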
The depositor's hits bear a star; u = inconclusive; x = not tested or not shown.

SMILES	NOMO-1 viab	U2OS ROS induce	YB-1 expr inh	PD-1 reverse act
CC1(C)CC[C@]2(C(=O)O)CC[C@]3(C)C(=CCC4[C@@]5(C)CC[C@H](O[C@@H]6O[C@H](C(=O)O)[C@@H](O[C@@H]7O[C@H](CO)[C@@H](O)[C@H](O)[C@H]7O)[C@H](O)[C@H]6O[C@@H]6O[C@H](CO)[C@@H](O)[C@H](O)[C@H]6O)C(C)(C)C5CC[C@]43C)C2C1 (some centres not stated)	54	-2	-0.24	-1
Cc1ccc(C(=O)CSc2ncnc3sc4c(c23)CCC4)cc1C	20	-9	x	-2
Cc1ccc(N=Cc2cc3ccccc3nc2Cl)cc1Cl	114*	42	0.14	-4
COc1cccc(C(=O)/C=c2\[nH]c(=O)/c(=C\c3cccs3)s2)c1	104*	1	-0.52	-5
O=C(O)CCCCCCC(=O)N/N=C/c1ccccc1O	x	-3	-0.12	x
O=C1CSc2ccc(C(=O)N3CCN(c4cccc(C(F)(F)F)c4)CC3)cc2N1	x	17	x	x
CCc1cc2c3c(c(=O)oc2cc1OCc1cc(C(=O)O)oc1C)CCCC3	13	36	x	0
COc1cc(Br)cc(/C=N/N(CCO)C2=NS(=O)(=O)c3ccccc32)c1OC	x	115*	x	x
COc1ccc(C2c3ccsc3CCN2S(=O)(=O)c2ccc(Cl)cc2)cc1 (configuration not stated)	x	4	x	x
C[C@H]1CN([C@@H](C)CO)C(=O)c2cccc(NC(=O)c3ccc(-c4nccs4)cc3)c2O[C@@H]1CN(C)Cc1ccc(C(=O)O)cc1	8	-10	0.25	1
COC(=O)c1cc2c(s1)-c1cc(Cl)ccc1SC2	x	-5	x	x
Cn1c(=O)c(C(=O)NCCCO)c(O)c2ccccc21	10	x	x	x
CNS(=O)(=O)c1cc(-c2nnc(Nc3cccc(O)c3)c3ccccc23)ccc1C	18	x	x	x
CCOC(=O)c1c(C)oc2ccc(OCC)cc12	x	11	x	x
Cc1ccc(S(=O)(=O)N(C)C[C@@H]2Oc3c(NC(=O)CCCCCC(=O)Nc4ccccc4N)cccc3C(=O)N([C@H](C)CO)C[C@@H]2C)cc1	111*	23	-0.93	0
Cc1ccc(-c2nn3c(C)nnc3c3ccccc23)cc1S(=O)(=O)NCc1ccco1	60	125*	x	-4
COC(=O)Nc1nc2ccc(C(=O)c3cccs3)cc2[nH]1	94*	11	0.59	-23
C[C@@H]1CN([C@H](C)CO)C(=O)c2cc(NC(=O)CCC(F)(F)F)ccc2O[C@H]1CN(C)Cc1ccc(C(=O)Nc2ccccc2N)cc1	45	34	0.28	-1
C[C@@H]1CN([C@@H](C)CO)C(=O)Cc2cc(NC(=O)Nc3ccc4c(c3)OCO4)ccc2O[C@@H]1CN(C)Cc1ccc(Cl)c(Cl)c1	39	-7	0.086	-2
O=C(Cc1ccc(O)cc1)OC1[C@@H](O)[C@@H](O)C(OC(=O)Cc2ccc(O)cc2)[C@H](O)[C@@H]1O (some centres not stated)	30	12	2	-3
N#CC(=C(/N)Sc1ccccc1N)/C(C#N)=C(\N)Sc1ccccc1N	94*	1	2	x
C[C@H](CO)N1C[C@H](C)[C@H](CN(C)Cc2ccc(C(F)(F)F)cc2)Oc2c(NC(=O)c3nc4ccccc4s3)cccc2C1=O	96*	39	0.12	-7
COc1cccc(CNC(=O)c2cnn3c(C)c(Cc4c(C)cc(C)cc4C)c(C)nc23)c1	x	142*	x	x
C[C@@H]1CN([C@@H](C)CO)C(=O)c2cc(NC(=O)C3CCCCC3)ccc2O[C@@H]1CN(C)Cc1ccc(Oc2ccccc2)cc1	115*	10	-0.68	0
CC1=C(C(=O)Nc2ccccc2)C2(CCCCC2)C(C#N)=C(SCC(=O)Nc2nccs2)N1	x	16	x	x
SMILES	NOMO-1 viab	U2OS ROS induce	YB-1 expr inh	PD-1 reverse act
COc1cc(CN2CCCC(C(=O)N3CCCCCC3)C2)ccc1OCc1ccccc1 (configuration not stated)	x	8	x	x
COc1ccc(S(=O)(=O)Nc2ccc3c(c2)CC(=O)N([C@H](C)CO)C[C@@H](C)[C@@H](CN(C)Cc2ccc(C(=O)Nc4ccccc4N)cc2)O3)cc1	92*	60	0.39	-1
C[C@H]1CN([C@@H](C)CO)C(=O)c2cccc(NC(=O)c3nc4ccccc4s3)c2O[C@@H]1CN(C)Cc1ccc2c(c1)OCO2	57	x	-0.032	x
COc1ccc(NC(=O)Nc2ccc3c(c2)C(=O)N([C@H](C)CO)C[C@H](C)[C@H](CN(C)S(=O)(=O)c2ccc(F)cc2)O3)cc1	49	56	10*	-1
CNC(=O)Nc1ccc(C(=O)OC)cc1	x	-14	x	x
O=C(COc1ccc(Cl)cc1)CC(=O)c1ccc(Cl)cc1	110*	25	-0.32	-3
O=C(O)CN1C(=O)c2cc(Cl)c(Cl)cc2C1=O	x	-1	x	x
O=C(O)CCN1C(=O)/C(=C/c2ccc(-c3ccc(Cl)cc3Cl)o2)SC1=S	x	-7	x	x
C=CCN1C(=O)[C@]2(O[C@H](CCn3cc(CCO)nn3)[C@@H]([Si](C)(C)c3ccc(OC)cc3)[C@@H]2C)c2cc(N3C(=O)c4cccc5cccc3c45)ccc21	x	97*	-0.17	x
CCCSc1ccc2nc(NC(=O)OC)[nH]c2c1	118*	48	-0.028	x
C[C@@H]1CN([C@H](C)CO)C(=O)Cc2cc(NC(=O)Nc3ccc4c(c3)OCO4)ccc2O[C@H]1CN(C)C	16	-1	11*	0
COC(=O)c1c(-c2c(Cl)cccc2Cl)noc1NC(=O)NCc1ccccc1	104*	23	-0.15	-1
C[C@@H]1CN([C@@H](C)CO)C(=O)c2cc(NC(=O)Nc3ccccc3)ccc2O[C@H]1CN(C)Cc1ccc(Oc2ccccc2)cc1	112*	26	0.19	-1
C[C@@H]1CN([C@H](C)CO)C(=O)Cc2cc(NC(=O)Nc3ccc(F)cc3)ccc2O[C@@H]1CN(C)Cc1ccc(Cl)c(Cl)c1	114*	28	-0.38	-10
C[C@@H]1O[C@@H](O[C@@H]2CC[C@@]3(C)C(CC[C@]4(C)C3CC=C3[C@@H]5CC(C)(C)CC[C@]5(C(=O)O[C@@H]5O[C@H](CO)[C@@H](O)[C@H](O)[C@H]5O)CC[C@]34C)[C@]2(C)CO)[C@H](O)[C@H](O[C@@H]2OC[C@@H](O)[C@H](O)[C@H]2O)[C@H]1O (some centres not stated)	10	-11	-0.44	1
CCS(=O)CCSc1nc(-c2ccc(C)cc2)cc(-c2ccccc2)c1C#N (configuration not stated)	x	-8	x	x
C[C@H]1CN([C@@H](C)CO)C(=O)c2cccc(NC(=O)C3CC3)c2O[C@H]1CN(C)Cc1ccc(C(=O)Nc2ccccc2N)cc1	94*	-5	-0.23	-2
C=CCNC(=S)N1N=C2c3ccccc3CCC2C1c1ccccc1Cl (configuration not stated)	109*	28	-0.17	-1
COc1ccccc1NC(=O)CSc1nncn2c1cc1oc(C)cc12	x	107*	x	x
COc1ccc(CN(C)C[C@H]2Oc3ccc(NC(=O)Cc4cn(C)c5ccccc45)cc3C(=O)N([C@H](C)CO)C[C@@H]2C)cc1	-8	185*	-0.48	x
C[C@H]1CN([C@@H](C)CO)C(=O)Cc2cc(NC(=O)Nc3ccc4c(c3)OCO4)ccc2O[C@H]1CN(C)S(=O)(=O)c1ccc(F)cc1	128*	32	-0.14	x
C[C@H](CO)N1C[C@H](C)[C@H](CN(C)Cc2ccc(-c3ccccc3)cc2)Oc2ccc(NC(=O)Nc3cccc4ccccc34)cc2C1=O	120*	2	0.13	-4
C[C@H]1CN([C@@H](C)CO)C(=O)Cc2cc(NS(=O)(=O)c3ccc(F)cc3)ccc2O[C@@H]1CN(C)Cc1ccc(-c2ccccc2)cc1	122*	18	0.19	x
